Assay results reported in PubChem BioAssay AID2315 (National Center for Advancing Translational Sciences (NCATS), 2010).
The whole screen tested about 290,000 compounds, of which about 27,000 (9.3%) were called active. The list comes from a sample in which actives are over-represented; it also holds similar structures and randomly drawn compounds. Values without a mark were called inactive. Cut-off read from the data, not from the text of the source: active = inhibition mostly above about 28% (no sharp cut-off); inactive = mostly below about 43%.

Assay: A qHTS for Small Molecule Inhibitors of Shiga Toxin; note: 0% is about no effect
Conditions: Vero cells, Shiga toxin protein synthesis inhibition reporter; at 38.7 µM, hits give high values

Row | Structure (SMILES) | inhibition
1 | Cc1cccc(/C=N/NC(=O)CNc2cccc3ccccc23)n1 | 70.6% (active)
2 | CC(C)(C)c1ccc(/C=C/C(=O)NCCCn2ccnc2)cc1 | -13.7%
3 | CN(c1ccccc1)S(=O)(=O)c1cccc(NC(=O)Cc2c(F)cccc2Cl)c1 | -0.293%
4 | O=C(Cc1ccccc1)Nc1ccc(C(=O)Nc2ccccc2C(=O)O)cc1 | -19.6%
5 | O=C(NNC(=S)Nc1ccc(Br)cc1Cl)c1ccco1 | 59.2% (active)
6 | Cc1cc(=O)n2nc(N3CCCC(C(=O)NCc4cccc(Cl)c4)C3)sc2n1 (stereo not drawn) | 10.1%
7 | CC(=O)c1ccc(NC(=O)CCNS(=O)(=O)c2cc(Br)cnc2N)cc1 | -8.28%
8 | O=C(NCC(=O)N1CCN(c2ccccc2O)CC1)c1ccc2ccccc2c1 | 22.1%
9 | COC(=O)c1c(-c2ccc(C)cc2)csc1N | -0.659%
10 | Cc1ccc(SCc2c(C(=O)N/N=C/C3CC=CCC3)nnn2-c2nonc2N)cc1 (stereo not drawn) | -9.77%
11 | O=S(=O)(c1cccc(S(=O)(=O)N2CCC(n3nnc4ccccc43)CC2)c1)N1CCCCC1 | -25.2%
12 | CCCOc1cccc(C(=O)Nc2ccccc2C(=O)N2CCN(C)CC2)c1 | 1.15%
13 | CC(=O)Nc1ccc(C(=O)CSc2nc3ccc(C)cc3[nH]2)cc1 | 23.5%
14 | Cc1cc(C)cc(N(CC(=O)NC2CCCC2)C(=O)CCC(=O)Nc2nccs2)c1 | 20.2%
15 | COc1cc(NC(=O)CCS(=O)(=O)c2ccc3c(c2)oc(=O)n3C)cc(OC)c1 | 15.8%
16 | CC(=N\NC(=O)c1cc(Br)ccc1O)/C(=N/O)C(=O)Nc1ccccc1 | 27.5%
17 | COc1ccc(-c2noc(-c3cccc(OC)c3OC)n2)cc1OC | 64.7% (active)
18 | COc1ccc2nc(NC(=O)NC3CCCCC3)sc2c1 | 96.4% (active)
19 | CN(C)/C=C(\C=[N+](C)C)c1[nH]ncc1[N+](=O)[O-] | -4.31%
20 | CCOc1cccc2c1OC1(CCCCC1)N1N=C(c3cccnc3)CC21 (stereo not drawn) | 42.4% (active)
21 | CCOc1ccc(NC(=S)N2CCCCCC2)cc1 | 29.7%
22 | COc1ccc(CNC(=O)c2ccc3oc(C(C)C)nc3c2)cc1 | 51.4% (active)
23 | O=C(N=C1SC2CS(=O)(=O)CC2N1c1cc(Cl)ccc1Cl)C1CC1 (stereo not drawn) | -4.57%
24 | O=C(Nc1ccccc1C(=O)O)c1ccc(N2C(=O)C3CC=CCC3C2=O)cc1 (stereo not drawn) | 21.8%
25 | COc1ccc(C(=O)CSc2nccc(=O)[nH]2)cc1 | 11%

Row | Structure (SMILES) | inhibition
26 | Cc1nc2ccc(C(=O)O)cc2[nH]1 | -11.9%
27 | CCCN(CCC)C(=S)Nc1cc(C(=O)OC)ccc1C(=O)OC | -14.3%
28 | c1ccc(-c2cc(-c3nnc4sc(-c5ccccn5)nn34)[nH]n2)cc1 | 11.6%
29 | COC(=O)c1ccc(N2CCOCC2)c(NC(=O)c2ccc(Br)o2)c1 | 31.4%
30 | O=C(Cn1c(COc2ccccc2)nc2ccccc21)Nc1cc(Cl)c(Cl)cc1Cl | 3.93%
31 | COc1cc(C(=O)N[C@@H](C)C(=O)NCc2ccco2)cc(OC)c1OC | -3.33%
32 | COc1ccc(NC2CCCN(C(=O)c3ccncc3)C2)cc1 (stereo not drawn) | -17.1%
33 | CC(=O)Nc1ccc(C(=O)N(C2=NC(C)CS2)c2ccc(Cl)cc2)cc1 (stereo not drawn) | 32.9%
34 | Cc1cccc(CNS(=O)(=O)c2ccc(-c3cnc(C4CC4)o3)cc2)c1 | 13.9%
35 | CC(C)(C)c1ccc(/C=C/C(=O)Nc2ncccn2)cc1 | -4.53% (active)
36 | Cc1cccc(NC(=O)c2nc[nH]c2C(=O)NCC(=O)OCc2ccccc2)c1 | -6.49%
37 | CC(C)c1ccc2oc(=O)cc(CN3CCN(Cc4ccccc4)CC3)c2c1 | -3.05%
38 | CCN(CC)C(=O)C(=O)c1cn(CC(=O)NCc2ccc3c(c2)OCO3)c2ccccc12 | -11.5%
39 | CCn1c(CNC(=O)c2cc(OC)c(OC)c(OC)c2)cc2cc(C)ccc21 | 2.16%
40 | O=C(c1ccc[nH]c1=S)N1CCN(S(=O)(=O)c2ccc(Br)cc2Cl)CC1 | -6.76%
41 | COc1ccc(CNC(=O)CSc2n[nH]c(N)n2)cc1OC | 0.155%
42 | O=c1c(-c2ccccc2)coc2cc(O)ccc12 | 93% (active)
43 | CC(OC(=O)c1ccc2noc(-c3ccccc3)c2c1)C(N)=O (stereo not drawn) | 1.23%
44 | O=C(NC1CCCC1)C(c1ccco1)N(C(=O)c1ccco1)c1ccc(F)cc1 (stereo not drawn) | 8.42%
45 | CN(C)c1ccc(/C=C/C(=O)c2ccc(O)cc2)cc1[N+](=O)[O-] | 48.8% (active)
46 | O=C(Cc1nc2ccccc2[nH]c1=O)c1ccc(Cl)cc1 | 66.3% (active)
47 | COc1ccc(CCNC(=O)c2ccccc2OCc2ccccc2)cc1 | 14.7%
48 | CC(=O)c1ccc(N2CCN(C(=O)CCNC(=O)Cn3ccc4ccccc4c3=O)CC2)cc1 | 26.7%
49 | O=C(NCC1CC1)C1(C(F)(F)F)C/C(=C\CCO)CCCO1 (stereo not drawn) | 2.98%
50 | Cc1cc(-c2n[nH]c(=S)n2/N=C/C(Br)=C/c2ccccc2)n[nH]1 | 91.5% (active)

Row | Structure (SMILES) | inhibition
51 | Cc1cccc2sc(N(CCCN(C)C)C(=O)CCS(=O)(=O)c3ccccc3)nc12 | 6.64%
52 | O=C(c1ccc(F)cc1)N1CCC(n2nnc3ccccc32)CC1 | 111% (active)
53 | Cc1ccc(NC(=O)c2cc(-c3ccccc3O)n[nH]2)cc1C | 40.6%
54 | O=C1C(=O)N(CCN2CCOCC2)C(c2cccc(Cl)c2)/C1=C(/O)c1ccc2c(c1)OCO2 (stereo not drawn) | -5.97%
55 | Cc1c(CN2CCC(n3nccc3NC(=O)CCc3ccccc3)CC2)cnn1C | 4.45%
56 | O=C(NCCc1nnc2ccc(SCC(=O)N3CCOCC3)nn12)c1ccccc1 | -1.17%
57 | Nc1nnnn1/N=C/c1cccs1 | -9.54%
58 | Cc1nn(CC(=O)Nc2ccc3c(c2)nc(CN2CCCCC2)n3C)c(=O)c2ccccc12 | -8.7%
59 | C=CCn1c(CNC(=O)c2ccco2)nnc1SCC(=O)c1ccc(OC)cc1 | -12.2%
60 | Cc1ccc(-n2ncc3c2CC(C)(C)CC3NC(=O)CCc2cnn(C)c2)cc1 (stereo not drawn) | -4.16%
61 | O=S(=O)(c1ccc(-c2ccno2)s1)N1CCCCC1 | -11.5%
62 | CC(C)Cn1cnc2c1c(=O)n(CC(=O)NN)c(=O)n2Cc1ccccc1 | -7.02%
63 | CCN1/C(=C/c2ccc3ccc(C)cc3[n+]2CC)Sc2ccccc21 | 5.47%
64 | COC(=O)c1ccccc1NC(=O)C1(S(=O)(=O)c2ccc(Cl)cc2)CC1 | -19.5%
65 | COc1ccc(NC(=O)CCC(=O)Nc2nnc(C3CCCCC3)s2)cc1 | -3.77%
66 | O=C(CN1CCN(c2ccccn2)CC1)Nc1ccc(Br)cc1 | -9.75%
67 | O=C(N/N=C/c1ccccc1O)/C(=C/c1ccccc1)CCO | 51.6% (active)
68 | COc1ccc2oc(=O)c(C(=O)N3CCCc4ccccc43)cc2c1 | -5.55%
69 | Cc1cc(Cl)ccc1OCCCC(=O)Nc1cccc(-n2cnnn2)c1 | -13.8%
70 | CCC(CC)c1nnc(NC(=O)C2CCN(C(=O)c3ccco3)CC2)s1 | 4.71%
71 | COc1cc(OC)cc(-c2nnc(N(C)C(=O)c3ccncc3)s2)c1 | -6.02%
72 | COC(=O)c1cc(C(=O)NC(C)C2CC3CCC2C3)cc([N+](=O)[O-])c1 (stereo not drawn) | -13%
73 | O=C(Nc1ccc(Cl)cc1)Nc1ccc(C(=O)N2CCOCC2)cc1 | 32.1%
74 | O=C(NC1=NCCS1)c1ccc(Cl)s1 | 149% (active)
75 | COc1ccc2c(c1)CCc1c(C(=O)N3CCc4ccccc4C3)noc1-2 | 26.1%

Row | Structure (SMILES) | inhibition
76 | CC(=O)Oc1ccc(C(=O)Nc2nccs2)cc1 | 45.7% (active)
77 | Cc1cnc(NC(=O)c2ccc(Cl)nc2)s1 | 109% (active)
78 | CCc1nc2cccnc2n1-c1ccc(C(=O)O)cc1 | -6.32%
79 | COc1ccc(-n2ncc3c(SCC(=O)NNC(C)=O)ncnc32)cc1 | 25.6% (active)
80 | CN1C(=O)/C(=C/C=C2\SCCN2C)OC1=S | 70.4% (active)
81 | COc1cccc(C(=O)Nc2ccc(NC(=O)c3ccco3)cn2)c1 | 124% (active)
82 | O=C(NCCc1ccccc1)c1ccc2c(c1)N(Cc1ccccc1)CCS2 | 59.8% (active)
83 | Cc1ccc(C)c(S(=O)(=O)Nc2cc(C)on2)c1 | -4.53%
84 | CCN(c1ccccc1)S(=O)(=O)c1ccc(NC(=O)C(C)(C)C)cc1 | 3.09%
85 | O=C(/C=C/c1ccc(Cl)cc1)NCCCn1ccnc1 | 63.2%
86 | CSc1nc(O)c(Cc2ccccc2)c(=O)[nH]1 | 13.7%
87 | Nc1cc(N)nc(SCc2ccc(Cl)cc2)n1 | 17.1%
88 | O=C(CN1CCC(O)(c2cccc(C(F)(F)F)c2)CC1)NCCc1ccccc1 | -6.9%
89 | O=C(COc1ccc2ccc(=O)oc2c1)NCC(O)c1ccccc1 (stereo not drawn) | -18.4%
90 | O=C(N/N=C/c1ccc(O)cc1)/C(=C/c1ccc([N+](=O)[O-])cc1)NC(=O)c1ccccc1 | 3.28%
91 | COc1ccc(S(=O)(=O)NCCc2cc3ccc(C)c(C)c3[nH]c2=O)cc1 | 1.8%
92 | CC(=O)Nc1cccc(Nc2nc(-c3cccs3)nc3ccccc23)c1 | 27.4%
93 | Cc1c(C(=O)N(C)CCc2cnn(C)c2)oc2c(F)cccc12 | 2.81%
94 | CCN1CCN(C(=O)CSc2ccc(C)cc2)CC1 | 52.4%
95 | Cc1nc(SCC(=O)Nc2cc(C)on2)c2c(C)c(C)sc2n1 | 12.3%
96 | CC(=O)Nc1ccc(Oc2ccc3c(c2)C(=O)NC3=O)cc1 | -7.33%
97 | O=C(CN1C(=O)c2cccnc2Oc2ccc(Cl)cc21)Nc1ccc(F)cc1 | -1.35%
98 | O=C(CSc1n[nH]c(=O)n1-c1ccccc1)Nc1ccccc1C(F)(F)F | -2.01%
